Measured values published in publication PMC3218832.

Experiments:
Assay in all cases: protein binding microarray; high values mean tight binding
Conditions in all cases: dsDNA, one strand shown
RELARELA (p65 homodimer) = RELARELA (p65 homodimer) (Homo sapiens, UniProt Q04206 1-307)
p50p50 homodimer = p50p50 homodimer (Homo sapiens, UniProt P19838 7-356)
p52p52 homodimer = biological target: T1, p52p52 homodimer (Homo sapiens, UniProt Q00653 4-332)
T1 sequence: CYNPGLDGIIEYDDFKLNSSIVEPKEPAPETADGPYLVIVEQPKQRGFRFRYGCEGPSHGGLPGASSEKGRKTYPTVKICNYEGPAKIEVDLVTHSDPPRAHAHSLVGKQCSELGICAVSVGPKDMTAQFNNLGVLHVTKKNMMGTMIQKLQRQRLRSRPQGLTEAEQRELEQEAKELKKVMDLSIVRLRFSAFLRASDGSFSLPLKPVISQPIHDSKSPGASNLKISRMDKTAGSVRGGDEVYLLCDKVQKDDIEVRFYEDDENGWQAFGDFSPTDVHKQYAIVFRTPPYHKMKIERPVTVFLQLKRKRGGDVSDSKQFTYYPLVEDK

[1] = biological target: RELA (p65) subunit of heterodimer;p50 subunit (Homo sapiens;Homo sapiens, UniProt Q04206;P19838 1-307;7-356)
[2] = biological target: RELA (p65) subunit of heterodimer;p52 subunit (Homo sapiens;Homo sapiens, UniProt Q04206;Q00653 1-307;4-332)
RELB subunit;p50 subunit = RELB subunit;p50 subunit (Homo sapiens;Homo sapiens, UniProt Q01201;P19838 120-401;7-356)
RELB subunit;p52 subunit = biological target: T2, RELB subunit;p52 subunit (Homo sapiens;Homo sapiens, UniProt Q01201;Q00653 120-401;4-332)
T2 sequence 1: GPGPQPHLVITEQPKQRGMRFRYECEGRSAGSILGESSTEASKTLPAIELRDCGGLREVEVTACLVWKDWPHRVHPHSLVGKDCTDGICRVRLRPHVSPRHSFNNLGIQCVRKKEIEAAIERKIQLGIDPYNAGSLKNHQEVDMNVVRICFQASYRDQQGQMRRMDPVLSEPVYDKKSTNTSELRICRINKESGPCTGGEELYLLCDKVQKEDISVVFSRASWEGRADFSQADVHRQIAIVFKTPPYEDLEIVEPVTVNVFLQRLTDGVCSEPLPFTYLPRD
T2 sequence 2: T1 sequence

[3] = biological target: C-Rel subunit;p50 subunit (Homo sapiens;Homo sapiens, UniProt Q04864;P19838 1-285;7-356)
[4] = biological target: T3, C-Rel subunit;p52 subunit (Homo sapiens;Homo sapiens, UniProt Q04864;Q00653 1-285;4-332)
T3 sequence 1: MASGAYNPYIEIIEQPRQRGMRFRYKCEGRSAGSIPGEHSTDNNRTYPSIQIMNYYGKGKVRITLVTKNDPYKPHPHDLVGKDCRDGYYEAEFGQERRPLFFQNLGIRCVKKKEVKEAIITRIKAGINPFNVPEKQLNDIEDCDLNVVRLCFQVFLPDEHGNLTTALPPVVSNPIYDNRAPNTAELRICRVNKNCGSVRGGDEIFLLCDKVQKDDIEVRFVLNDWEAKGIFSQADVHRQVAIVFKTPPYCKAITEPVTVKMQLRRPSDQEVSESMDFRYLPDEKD
T3 sequence 2: T1 sequence

Chain of p50p50 homodimer (P19838 7-356): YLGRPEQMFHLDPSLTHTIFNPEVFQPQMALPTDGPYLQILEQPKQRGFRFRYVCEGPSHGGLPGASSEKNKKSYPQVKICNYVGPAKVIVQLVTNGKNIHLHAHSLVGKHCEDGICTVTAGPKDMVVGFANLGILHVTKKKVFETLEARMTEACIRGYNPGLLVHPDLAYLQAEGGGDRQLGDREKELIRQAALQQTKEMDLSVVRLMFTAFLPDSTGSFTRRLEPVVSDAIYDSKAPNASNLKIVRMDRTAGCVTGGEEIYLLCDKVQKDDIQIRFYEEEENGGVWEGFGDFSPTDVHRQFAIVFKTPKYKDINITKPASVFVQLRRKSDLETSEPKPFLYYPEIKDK
Chain of RELA (p65) subunit of heterodimer;p50 subunit (Q04206 1-307, chain 1 of 2): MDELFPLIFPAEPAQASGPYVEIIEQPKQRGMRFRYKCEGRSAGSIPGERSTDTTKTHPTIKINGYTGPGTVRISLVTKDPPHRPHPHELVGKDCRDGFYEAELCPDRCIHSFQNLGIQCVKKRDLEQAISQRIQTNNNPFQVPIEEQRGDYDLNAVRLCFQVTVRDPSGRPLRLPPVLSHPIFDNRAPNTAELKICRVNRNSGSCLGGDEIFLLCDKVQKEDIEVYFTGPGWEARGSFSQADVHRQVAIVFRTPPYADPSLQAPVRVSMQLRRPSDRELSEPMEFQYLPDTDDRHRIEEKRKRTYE
Chain of RELA (p65) subunit of heterodimer;p50 subunit (P19838 7-356, chain 2 of 2): as the sequence (P19838 7-356) above
Chain of RELARELA (p65 homodimer) (Q04206 1-307): as the sequence (Q04206 1-307, chain 1 of 2) above

Row | Sequence | binding signal (RELARELA (p65 homodimer)) [z-score] | binding signal (p50p50 homodimer) [z-score] | binding signal (p52p52 homodimer) [z-score] | binding signal [1] [z-score] | binding signal [2] [z-score] | binding signal (RELB subunit;p50 subunit) [z-score] | binding signal (RELB subunit;p52 subunit) [z-score] | binding signal [3] [z-score] | binding signal [4] [z-score]
1 | CAAGGGTCCCT | -0.447 | 0.337 | 0.26 | -0.269 | 0.0513 | 0.363 | 0.276 | -0.315 | -0.166
2 | CGAATCGCCCT | -0.52 | -1.41 | -0.603 | -0.694 | -0.649 | -0.752 | -0.785 | -0.785 | -0.657
3 | AGATTACCCCC | 0.372 | 1.19 | 0.936 | 1.24 | 1.2 | 1.18 | 1.63 | 1.21 | 1.12
4 | AGGGGATCCCT | 1.82 | 1.11 | 2.11 | 2.32 | 1.95 | 1.58 | 1.57 | 1.42 | 2.29
5 | CAGGTTACCCC | 0.269 | 0.178 | 0.0851 | 0.345 | 0.253 | 0.443 | 0.629 | 0.552 | 0.49
6 | CAGTTCTCCCT | 0.501 | 1.08 | 0.65 | 0.838 | 0.551 | 1.22 | 1.11 | 0.63 | 0.344
7 | AGGTGACTCCT | -0.642 | -0.518 | -0.228 | -0.661 | -0.704 | -0.778 | -0.791 | -0.985 | -0.779
8 | AAATGACCCCT | -0.474 | 0.593 | 0.182 | 0.135 | 0.303 | 0.241 | 0.325 | -0.224 | 0.165
9 | CGATTGTCCCT | 0.353 | 1.16 | 1.18 | 0.871 | 0.943 | 1.29 | 1.27 | 0.77 | 0.66
10 | GAATTCACCCC | 0.545 | 0.437 | 0.192 | 0.892 | 0.806 | 0.49 | 0.753 | 0.643 | 0.698
11 | GAGAGCCCCCC | -1.07 | 1.13 | 0.398 | 0.853 | 0.722 | 0.759 | 0.733 | 0.773 | 0.389
12 | CGAGGCTTCCT | -0.994 | -2.47 | -0.827 | -1.09 | -1.19 | -1.31 | -1.05 | -1.49 | -1.05
13 | GGAGGGATCCT | -0.405 | -1.1 | -0.254 | -0.619 | -0.58 | -0.707 | -0.517 | -1.01 | -0.454
14 | GGAGGGTCCCT | -0.115 | 0.371 | 0.534 | 0.933 | 0.819 | 0.287 | 0.448 | 0.496 | 0.547
15 | CAGAGTGTCCC | 0.916 | 0.0211 | 0.161 | 0.185 | 0.144 | 0.304 | 0.434 | 0.274 | 0.221
16 | CAGTACGCCCT | -0.311 | -1.79 | -0.678 | -0.914 | -0.662 | -0.89 | -0.84 | -1.25 | -0.761
17 | AAGTAGACCCT | -0.746 | -0.785 | -0.531 | -0.711 | -0.775 | -0.737 | -0.709 | -1.17 | -0.772
18 | GGAGAACCCCC | 0.892 | 1.01 | 1.75 | 1.88 | 1.77 | 1.42 | 1.59 | 1.21 | 1.74
19 | GGAAATCCCCT | 3.63 | 1.5 | 3.23 | 3.21 | 3.34 | 2.45 | 3.27 | 3.04 | 3.88
20 | AGATGTTCCCT | 0.238 | 0.414 | 0.229 | 0.235 | -0.0295 | 0.0779 | -0.091 | 0.0801 | -0.204
21 | AGGTTCATCCC | -0.622 | -0.302 | -0.0688 | -0.431 | -0.313 | -0.476 | -0.362 | -0.498 | -0.243
22 | CGAGGCACCCT | -1.09 | -1.16 | -0.572 | -1.04 | -0.854 | -0.726 | -0.72 | -0.919 | -1.01
23 | CAAAAAGTCCC | 2.29 | 1.2 | 2.38 | 1.75 | 1.58 | 2.23 | 1.75 | 1.53 | 2.25
24 | CAAATTTTCCC | 2.86 | 1.18 | 1.47 | 1.48 | 1.47 | 1.08 | 1.27 | 1.5 | 1.39
25 | GAGTTCTCCCC | 0.519 | 1.01 | 0.732 | 1.01 | 1.01 | 1.23 | 1.07 | 1.15 | 0.673
26 | GGATAAATCCC | 0.859 | 0.48 | 0.567 | 0.64 | 0.582 | 0.489 | 0.482 | 0.867 | 0.396
27 | GGAGATATCCT | -0.481 | -1.23 | -0.703 | -0.874 | -0.798 | -1.04 | -0.872 | -1.35 | -0.82
28 | CGGAAATTCCC | 4.22 | 1.06 | 2.53 | 2.23 | 2.39 | 1.19 | 2.04 | 2.28 | 2.88
29 | GGAGTTTTCCT | 1.88 | -0.38 | -0.329 | 0.312 | -0.0971 | -0.676 | -0.581 | 0.446 | 0.304
30 | CGAGGTGCCCT | -0.746 | -1.52 | -0.61 | -0.798 | -0.84 | -0.973 | -0.87 | -1.16 | -0.789
